NadD inh = blocks S. aureus nicotinate mononucleotide adenylyltransferase. purified NadD enzyme, colorimetric absorbance read-out. inhibition, % at 20 µM. 0.78% of 360,000 active. AID 602399; in the data active = inhibition above about 26%
Myeloid diff MLP = compounds promoting myeloid differentiation | ER-HoxA9 myeloid progenitors, lysozyme-GFP differentiation, flow cytometry | calls only at 10 µM | 1% of 360,000 active | AID 624256;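 active = normalized GFP-positive differentiation at or above the plate's own cutoff, the solvent-only control mean plus 3 SD; inconclusive = no clear call, values can overlap the other calls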;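 note: cells exposed to compound for four days before flow analysis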
FAS TE block = inhibitors of human fatty acid synthase thioesterase domain. 0.67% of 360,000 active. P49327. AID 602261. recombinant FAS-TE, OMFH fluorogenic substrate, fluorescence endpoint. inhibition, % at 15 µM;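 active = compounds whose normalised, plate-corrected inhibition of enzyme fluorescence in the single-dose primary screen is 50% or more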;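 note: 0% = DMSO with enzyme and 100% = substrate without enzyme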
CRFR2-BP antag = antagonists of CRF-binding protein/CRF-R2 receptor complex. HEK293 CRF-R2/CRF-BP, CRF-induced calcium fluorescence. inhibition, % at 11.8 µM. 0.59% of 350,000 active;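 active = inhibition of the ligand-induced calcium signal above about 50% at the single tested concentration, limit read from the data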
CendR NRP1 mod = NRP-1/CendR interaction modulation; 0.85% of 360,000 active; O14786; FAM-RPARPAR peptide binding to NRP-1, fluorescence polarization; AID 602438; inhibition, % at 25 µM;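 active = inhibition or corrected inhibition above about 18%, plus a signal ratio from 0.5 to 1.5, limit read from the data, passing the limit was not always enough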
Target sequence (O14786 whole entry, looked up): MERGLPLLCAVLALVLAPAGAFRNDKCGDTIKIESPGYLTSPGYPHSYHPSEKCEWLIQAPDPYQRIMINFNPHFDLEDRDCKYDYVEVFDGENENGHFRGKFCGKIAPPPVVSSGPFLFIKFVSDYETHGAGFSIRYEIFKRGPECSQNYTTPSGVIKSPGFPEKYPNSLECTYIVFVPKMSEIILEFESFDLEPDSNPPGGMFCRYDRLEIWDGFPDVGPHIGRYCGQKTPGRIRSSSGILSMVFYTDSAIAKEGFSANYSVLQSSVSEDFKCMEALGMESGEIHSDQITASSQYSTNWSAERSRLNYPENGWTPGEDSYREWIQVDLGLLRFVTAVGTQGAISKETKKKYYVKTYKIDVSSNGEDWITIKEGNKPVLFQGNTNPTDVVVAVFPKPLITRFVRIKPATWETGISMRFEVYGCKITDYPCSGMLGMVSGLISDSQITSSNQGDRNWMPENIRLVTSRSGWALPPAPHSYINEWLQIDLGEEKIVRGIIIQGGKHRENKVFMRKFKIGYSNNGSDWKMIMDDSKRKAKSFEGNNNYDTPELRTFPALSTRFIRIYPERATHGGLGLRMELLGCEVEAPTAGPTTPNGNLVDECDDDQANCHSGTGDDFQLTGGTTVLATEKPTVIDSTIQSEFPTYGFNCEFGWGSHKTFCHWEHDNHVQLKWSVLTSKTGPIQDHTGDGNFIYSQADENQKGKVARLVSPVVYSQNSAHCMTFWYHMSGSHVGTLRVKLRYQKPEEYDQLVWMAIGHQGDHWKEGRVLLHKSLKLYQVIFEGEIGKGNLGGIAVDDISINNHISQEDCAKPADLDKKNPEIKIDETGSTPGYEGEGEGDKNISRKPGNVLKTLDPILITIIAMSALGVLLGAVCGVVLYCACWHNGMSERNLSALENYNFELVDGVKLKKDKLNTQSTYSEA
FAS-TE conf = FAS thioesterase (human) inhibition, confirmation; shares compounds with FAS TE block; recombinant FAS-TE, OMFH fluorogenic substrate, fluorescence; inhibition, % at 15 µM; 45% of 2,300 active; AID 624325;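 active = compounds inhibiting the enzyme by at least 50% at 15 µM in any one of the replicates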;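 note: 0% = enzyme with DMSO only and 100% = wells lacking enzyme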
The depositor's hits bear a star. Rows were chosen to be rich in hits. Some 3.6% of all compounds tested hit in one or more screens of this group.

For COc1ccc(/C=C2\SC(=O)N(CCNC(=O)C3CCN(S(=O)(=O)c4cccs4)CC3)C2=O)cc1 the results were NadD inh -3.8, Myeloid diff MLP inactive, FAS TE block 54.5*, CRFR2-BP antag -1.5, CendR NRP1 mod 14.4 and FAS-TE conf 15.6.
Screening CC(=O)N1CCc2cc(S(=O)(=O)NCCCN3CCC(C)CC3)ccc21 returned NadD inh -0.8, Myeloid diff MLP inactive, FAS TE block -7.3, CRFR2-BP antag -2.2 and CendR NRP1 mod 10.5.
CCOc1ccc(C2CC(=O)N(Nc3ccc([N+](=O)[O-])cc3[N+](=O)[O-])C2=O)cc1 (stereo not drawn) was read as NadD inh -2.0, Myeloid diff MLP inactive, FAS TE block 85.9*, CRFR2-BP antag 19.3, CendR NRP1 mod 8.1 and FAS-TE conf 69.4*.
Screening Cc1ccc(C)c(N2CCN(C(=O)c3ccc(Cn4c(=O)[nH]c5ccccc5c4=O)cc3)CC2)c1 returned NadD inh 10.1, Myeloid diff MLP inactive, FAS TE block 12.8, CRFR2-BP antag -18.6 and CendR NRP1 mod 2.3.
For COc1ccc(NC(=O)Nc2nnc(-c3ccncc3)s2)cc1 the results were NadD inh 8.9, Myeloid diff MLP inactive, FAS TE block -0.7, CRFR2-BP antag -3.9 and CendR NRP1 mod -4.8.
For CCn1c(SCC(=O)Nc2ncc(C(F)(F)F)cc2Cl)nnc1-c1cccc(C)c1 the results were NadD inh -3.7, Myeloid diff MLP inactive, FAS TE block 79.8*, CRFR2-BP antag 23.7, CendR NRP1 mod -14.2 and FAS-TE conf 81.4*.
CC(=O)Nc1ccc(CN(C)c2c(C)nc3ccc(C(=O)Nc4ccc(Cl)c(Cl)c4)cn23)cc1 was read as NadD inh 7.7, Myeloid diff MLP inactive, FAS TE block 9.6 and CendR NRP1 mod -4.0.
For CCOC1=C2[C@@H](CN(S(=O)(=O)c3ccccc3C)[C@H]2c2ccc(Cl)cc2)[C@H]2C(=O)N(c3ccccc3)C(=O)[C@H]2C1 the results were NadD inh 4.2, Myeloid diff MLP inactive, FAS TE block 83.3*, CendR NRP1 mod 22.2* and FAS-TE conf 16.1.
`CC(C(=O)Nc1ccccn1)(c1ccccc1)c1ccccc1` gave NadD inh 3.3, Myeloid diff MLP inactive, FAS TE block 9.5, CRFR2-BP antag 20.2 and CendR NRP1 mod 1.3.
`COc1cccc(-c2cnc3c(NC=O)cc(-c4ccc(S(C)(=O)=O)cc4)cn23)c1` gave NadD inh 2.8, Myeloid diff MLP inactive, FAS TE block 55.4*, CendR NRP1 mod -11.4 and FAS-TE conf 55.9*.
CCCc1cc(=O)[nH]c(SCC(=O)c2ccc3c(c2)OCCO3)n1 was read as NadD inh -5.5, Myeloid diff MLP inactive, FAS TE block 3.3, CRFR2-BP antag 24.6 and CendR NRP1 mod -3.2.
Cc1cc(C)c2c(=O)n3c(nc2c1)C(Cc1ccccc1)NC(=O)c1cc2ccccc2cc1-3 (stereo not drawn) was read as NadD inh 28.9, Myeloid diff MLP inactive, FAS TE block 86.3*, CRFR2-BP antag -3.4, CendR NRP1 mod -6.9 and FAS-TE conf 5.0.
Cc1cc(Cl)ccc1OCC(=O)NNC(=O)c1cccs1 was read as NadD inh 0.4, Myeloid diff MLP inactive, FAS TE block -1.4, CRFR2-BP antag -1.5 and CendR NRP1 mod 9.7.
For CCCCNC(=O)C1(C)CCN1C(=O)c1cccc(OC(F)(F)F)c1 (stereo not drawn) the results were NadD inh -2.0, Myeloid diff MLP inactive, FAS TE block -3.7 and CendR NRP1 mod -5.1.
`Cc1ccc(S(=O)(=O)/N=C2\C=C(Nc3ccc(O)cc3)C(=O)c3ccccc32)cc1` gave NadD inh 6.4, FAS TE block 41.1, CRFR2-BP antag 21.6 and CendR NRP1 mod 10.4.
COc1ccc(C2CC(c3ccccc3)=NN2S(=O)(=O)c2ccc(C)cc2)c(OC)c1 (stereo not drawn) was read as NadD inh -4.9, Myeloid diff MLP inactive, FAS TE block 58.1*, CRFR2-BP antag -6.7, CendR NRP1 mod -94.4 and FAS-TE conf 12.0.
For CCCCCCCOC(=O)c1nc(Cl)c(Cl)c(N)c1Cl the results were NadD inh 1.9, Myeloid diff MLP inactive, FAS TE block 54.5*, CRFR2-BP antag -7.5, CendR NRP1 mod -7.5 and FAS-TE conf 35.1.
`COC(=O)C1=C(C(=O)OC)[C@@H]2N(Cc3ccccc3)c3ccccc3[C@@]23C[C@@H](C(=O)OC)N(C(=O)c2cc(C)oc2C)C3=N1` gave NadD inh 4.9, Myeloid diff MLP inactive, FAS TE block 59.4*, CRFR2-BP antag -4.9, CendR NRP1 mod 0.1 and FAS-TE conf 15.1.
Screening COC(=O)CC(NC(=O)Nc1ccc(C)cc1)c1cccc([N+](=O)[O-])c1 (stereo not drawn) returned NadD inh 2.8, Myeloid diff MLP inactive, FAS TE block 52.8*, CRFR2-BP antag 11.1, CendR NRP1 mod 13.5 and FAS-TE conf 65.2*.
`CCc1nnc(NC(=O)c2nc(S(=O)(=O)Cc3cccc(C)c3)ncc2Cl)s1` gave NadD inh 3.7, Myeloid diff MLP inconclusive, FAS TE block -0.1, CRFR2-BP antag 42.4 and CendR NRP1 mod 0.4.
`CC(C)Oc1ccc(C2CC(=O)N(Nc3ccc([N+](=O)[O-])cc3[N+](=O)[O-])C2=O)cc1` (stereo not drawn) gave NadD inh -3.7, Myeloid diff MLP inactive, FAS TE block 90.3*, CRFR2-BP antag 20.7, CendR NRP1 mod -1.9 and FAS-TE conf 92.0*.
`CC(=O)c1ccccc1NC(=O)CSc1nnc(Cc2csc(C)n2)o1` gave NadD inh -4.2, Myeloid diff MLP inactive, FAS TE block -2.9, CRFR2-BP antag 14.5 and CendR NRP1 mod 8.0.
For CC(C)(C)c1ccc(NC(=O)COC(=O)CCN2C(=O)c3cccc([N+](=O)[O-])c3C2=O)cc1 the results were NadD inh -3.9, Myeloid diff MLP inactive, FAS TE block 83.3*, CRFR2-BP antag 7.6, CendR NRP1 mod -0.6 and FAS-TE conf 35.9.
COc1ccc(S(=O)(=O)N2CCCC(C(=O)N3CCOCC3)C2)cc1Cl (stereo not drawn) was read as NadD inh -1.2, Myeloid diff MLP inactive, FAS TE block -5.0, CRFR2-BP antag 4.5 and CendR NRP1 mod 0.7.
Screening CCOC1=C2[C@@H](CN(S(=O)(=O)c3ccc(C)cc3)[C@H]2c2cccc3ccccc23)[C@H]2C(=O)N(Cc3ccccc3)C(=O)[C@H]2C1 returned NadD inh 2.8, Myeloid diff MLP inactive, FAS TE block 59.5*, CendR NRP1 mod 0.0 and FAS-TE conf 17.3.
For Cc1cccc(NS(=O)(=O)c2cccc(C(=O)N3CCC3)c2)c1 the results were NadD inh -1.2, Myeloid diff MLP inactive, FAS TE block -2.6, CRFR2-BP antag -9.4 and CendR NRP1 mod -5.9.
